From ChEMBL document CHEMBL1961873, “Compounds: GSK PKIS; Assays: Nanosyn kinase panel” (2012) come the findings set out here.

The target in test [1] is Serine/threonine-protein kinase PAK 6 (Homo sapiens) (UniProt Q9NQU5). The following applies: at 1 µM.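 Note: values are mean percent inhibition of PAK6 kinase.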
Test [2] deals with Tyrosine-protein kinase ABL1 (Homo sapiens), P00519 [E255K]. The following applies: at 0.1 µM.
For test [3] the test system is unchanged. Particulars: at 1 µM.
Test [4] relates to Tyrosine-protein kinase ABL1 (Homo sapiens), P00519 [H396P]. Particulars: at 0.1 µM.
Test [5] has the same test system. Particulars: at 1 µM.
Test [6] relates to Tyrosine-protein kinase ABL1 (Homo sapiens), P00519 [M351T]. The following applies: at 0.1 µM.
Test [7] has the same test system. The following applies: at 1 µM.
In test [8] the test system is Tyrosine-protein kinase ABL1 (Homo sapiens), P00519 [Q252H]. The following applies: at 0.1 µM.
Test [9] shares this test system. The following applies: at 1 µM.
Test [10] relates to Tyrosine-protein kinase ABL1 (Homo sapiens), P00519 [T315I]. Particulars: at 0.1 µM.
Test [11] shares this test system. The following applies: at 1 µM.
In test [12] the test system is Tyrosine-protein kinase ABL1 (Homo sapiens), P00519 [Y253F]. Particulars: at 0.1 µM.
Test [13] shares this test system. Particulars: at 1 µM.
The target of test [14] is Tyrosine-protein kinase ABL1 (Homo sapiens) (UniProt P00519). The following applies: at 0.1 µM.
Test [15] shares this target. The following applies: at 1 µM.
Test [16] addresses ALK tyrosine kinase receptor (Homo sapiens) (UniProt Q9UM73). The following applies: at 0.1 µM.
Test [17] has the same target. The following applies: at 1 µM.
The target of test [18] is Tyrosine-protein kinase ABL2 (Homo sapiens) (UniProt P42684). Particulars: at 0.1 µM.
Tyrosine-protein kinase ABL2 (Homo sapiens), sequence (P42684 whole entry): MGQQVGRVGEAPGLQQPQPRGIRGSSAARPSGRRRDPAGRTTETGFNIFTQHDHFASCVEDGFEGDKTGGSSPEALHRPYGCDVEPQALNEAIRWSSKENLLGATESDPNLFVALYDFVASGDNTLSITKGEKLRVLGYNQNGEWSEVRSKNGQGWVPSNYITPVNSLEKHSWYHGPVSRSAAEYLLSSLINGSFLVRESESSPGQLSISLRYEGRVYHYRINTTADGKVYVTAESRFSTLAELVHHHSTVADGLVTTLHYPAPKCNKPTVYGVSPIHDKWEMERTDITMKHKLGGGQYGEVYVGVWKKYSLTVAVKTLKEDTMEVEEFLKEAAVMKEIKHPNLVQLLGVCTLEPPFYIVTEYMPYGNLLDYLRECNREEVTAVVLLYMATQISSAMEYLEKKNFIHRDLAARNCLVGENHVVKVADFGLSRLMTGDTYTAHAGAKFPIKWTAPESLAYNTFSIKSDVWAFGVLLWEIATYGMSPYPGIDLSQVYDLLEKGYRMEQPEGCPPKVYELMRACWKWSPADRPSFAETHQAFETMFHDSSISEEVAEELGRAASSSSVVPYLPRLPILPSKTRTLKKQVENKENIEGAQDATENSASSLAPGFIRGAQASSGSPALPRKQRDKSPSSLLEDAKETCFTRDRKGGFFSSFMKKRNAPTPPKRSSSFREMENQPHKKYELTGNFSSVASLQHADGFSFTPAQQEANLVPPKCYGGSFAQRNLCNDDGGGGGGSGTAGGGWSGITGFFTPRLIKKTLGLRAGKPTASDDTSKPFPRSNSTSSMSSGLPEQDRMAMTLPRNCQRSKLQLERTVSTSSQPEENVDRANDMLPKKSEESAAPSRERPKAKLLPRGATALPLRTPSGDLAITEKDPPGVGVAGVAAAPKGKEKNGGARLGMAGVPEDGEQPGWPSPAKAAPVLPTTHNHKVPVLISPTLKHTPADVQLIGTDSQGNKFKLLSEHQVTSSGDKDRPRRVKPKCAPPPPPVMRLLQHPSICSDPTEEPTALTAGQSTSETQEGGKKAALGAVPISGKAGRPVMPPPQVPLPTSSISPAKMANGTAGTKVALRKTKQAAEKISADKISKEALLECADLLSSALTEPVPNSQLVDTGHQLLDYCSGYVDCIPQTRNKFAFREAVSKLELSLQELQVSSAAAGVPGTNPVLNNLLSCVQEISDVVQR
Test [19] shares this target. The following applies: at 1 µM.
Test [20] deals with Tyrosine-protein kinase receptor UFO (Homo sapiens) (UniProt P30530). The following applies: at 0.1 µM.
Tyrosine-protein kinase receptor UFO (Homo sapiens), sequence (P30530 whole entry): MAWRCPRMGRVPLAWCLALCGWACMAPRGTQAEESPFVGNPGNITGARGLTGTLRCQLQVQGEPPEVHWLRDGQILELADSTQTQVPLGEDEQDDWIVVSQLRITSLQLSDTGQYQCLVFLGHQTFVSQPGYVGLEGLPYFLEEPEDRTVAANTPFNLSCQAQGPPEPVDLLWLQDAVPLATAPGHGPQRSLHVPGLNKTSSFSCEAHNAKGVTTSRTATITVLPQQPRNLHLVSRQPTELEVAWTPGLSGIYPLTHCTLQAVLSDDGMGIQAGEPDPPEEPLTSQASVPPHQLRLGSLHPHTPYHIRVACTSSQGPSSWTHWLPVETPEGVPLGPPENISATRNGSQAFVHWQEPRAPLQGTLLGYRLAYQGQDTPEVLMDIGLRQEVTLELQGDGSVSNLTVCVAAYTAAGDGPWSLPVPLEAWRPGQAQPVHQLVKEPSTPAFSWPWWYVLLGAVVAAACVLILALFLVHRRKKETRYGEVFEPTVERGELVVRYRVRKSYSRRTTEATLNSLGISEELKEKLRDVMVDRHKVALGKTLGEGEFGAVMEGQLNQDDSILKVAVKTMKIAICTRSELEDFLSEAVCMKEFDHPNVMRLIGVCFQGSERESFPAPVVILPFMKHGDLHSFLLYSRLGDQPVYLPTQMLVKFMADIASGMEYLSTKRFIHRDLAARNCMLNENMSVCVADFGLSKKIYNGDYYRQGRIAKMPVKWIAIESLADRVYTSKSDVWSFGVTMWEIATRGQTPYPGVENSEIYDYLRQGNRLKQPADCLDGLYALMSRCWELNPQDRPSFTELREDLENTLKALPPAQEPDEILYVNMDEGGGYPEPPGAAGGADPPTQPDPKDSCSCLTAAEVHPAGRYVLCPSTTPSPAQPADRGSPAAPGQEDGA

Serine/threonine-protein kinase PAK 6 (Homo sapiens), sequence (Q9NQU5 whole entry, looked up): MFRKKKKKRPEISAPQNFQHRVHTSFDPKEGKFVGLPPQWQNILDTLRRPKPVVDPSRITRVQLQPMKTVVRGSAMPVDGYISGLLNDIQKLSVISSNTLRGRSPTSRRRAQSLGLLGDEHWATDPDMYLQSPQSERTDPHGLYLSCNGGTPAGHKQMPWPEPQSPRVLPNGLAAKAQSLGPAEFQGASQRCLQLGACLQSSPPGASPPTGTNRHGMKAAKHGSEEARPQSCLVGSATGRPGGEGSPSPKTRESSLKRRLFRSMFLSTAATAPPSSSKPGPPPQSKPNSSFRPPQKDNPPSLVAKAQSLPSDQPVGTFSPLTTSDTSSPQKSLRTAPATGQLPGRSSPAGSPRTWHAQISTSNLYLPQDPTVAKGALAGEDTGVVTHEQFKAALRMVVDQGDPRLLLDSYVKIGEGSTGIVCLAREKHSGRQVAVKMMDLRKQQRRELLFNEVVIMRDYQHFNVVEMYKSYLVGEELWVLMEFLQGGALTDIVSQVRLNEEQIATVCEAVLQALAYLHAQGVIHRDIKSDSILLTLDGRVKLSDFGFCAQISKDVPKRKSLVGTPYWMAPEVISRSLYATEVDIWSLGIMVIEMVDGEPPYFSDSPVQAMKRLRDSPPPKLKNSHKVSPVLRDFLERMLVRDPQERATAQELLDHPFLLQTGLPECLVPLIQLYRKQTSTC
ALK tyrosine kinase receptor (Homo sapiens), sequence (Q9UM73 19-1620 limits assumed): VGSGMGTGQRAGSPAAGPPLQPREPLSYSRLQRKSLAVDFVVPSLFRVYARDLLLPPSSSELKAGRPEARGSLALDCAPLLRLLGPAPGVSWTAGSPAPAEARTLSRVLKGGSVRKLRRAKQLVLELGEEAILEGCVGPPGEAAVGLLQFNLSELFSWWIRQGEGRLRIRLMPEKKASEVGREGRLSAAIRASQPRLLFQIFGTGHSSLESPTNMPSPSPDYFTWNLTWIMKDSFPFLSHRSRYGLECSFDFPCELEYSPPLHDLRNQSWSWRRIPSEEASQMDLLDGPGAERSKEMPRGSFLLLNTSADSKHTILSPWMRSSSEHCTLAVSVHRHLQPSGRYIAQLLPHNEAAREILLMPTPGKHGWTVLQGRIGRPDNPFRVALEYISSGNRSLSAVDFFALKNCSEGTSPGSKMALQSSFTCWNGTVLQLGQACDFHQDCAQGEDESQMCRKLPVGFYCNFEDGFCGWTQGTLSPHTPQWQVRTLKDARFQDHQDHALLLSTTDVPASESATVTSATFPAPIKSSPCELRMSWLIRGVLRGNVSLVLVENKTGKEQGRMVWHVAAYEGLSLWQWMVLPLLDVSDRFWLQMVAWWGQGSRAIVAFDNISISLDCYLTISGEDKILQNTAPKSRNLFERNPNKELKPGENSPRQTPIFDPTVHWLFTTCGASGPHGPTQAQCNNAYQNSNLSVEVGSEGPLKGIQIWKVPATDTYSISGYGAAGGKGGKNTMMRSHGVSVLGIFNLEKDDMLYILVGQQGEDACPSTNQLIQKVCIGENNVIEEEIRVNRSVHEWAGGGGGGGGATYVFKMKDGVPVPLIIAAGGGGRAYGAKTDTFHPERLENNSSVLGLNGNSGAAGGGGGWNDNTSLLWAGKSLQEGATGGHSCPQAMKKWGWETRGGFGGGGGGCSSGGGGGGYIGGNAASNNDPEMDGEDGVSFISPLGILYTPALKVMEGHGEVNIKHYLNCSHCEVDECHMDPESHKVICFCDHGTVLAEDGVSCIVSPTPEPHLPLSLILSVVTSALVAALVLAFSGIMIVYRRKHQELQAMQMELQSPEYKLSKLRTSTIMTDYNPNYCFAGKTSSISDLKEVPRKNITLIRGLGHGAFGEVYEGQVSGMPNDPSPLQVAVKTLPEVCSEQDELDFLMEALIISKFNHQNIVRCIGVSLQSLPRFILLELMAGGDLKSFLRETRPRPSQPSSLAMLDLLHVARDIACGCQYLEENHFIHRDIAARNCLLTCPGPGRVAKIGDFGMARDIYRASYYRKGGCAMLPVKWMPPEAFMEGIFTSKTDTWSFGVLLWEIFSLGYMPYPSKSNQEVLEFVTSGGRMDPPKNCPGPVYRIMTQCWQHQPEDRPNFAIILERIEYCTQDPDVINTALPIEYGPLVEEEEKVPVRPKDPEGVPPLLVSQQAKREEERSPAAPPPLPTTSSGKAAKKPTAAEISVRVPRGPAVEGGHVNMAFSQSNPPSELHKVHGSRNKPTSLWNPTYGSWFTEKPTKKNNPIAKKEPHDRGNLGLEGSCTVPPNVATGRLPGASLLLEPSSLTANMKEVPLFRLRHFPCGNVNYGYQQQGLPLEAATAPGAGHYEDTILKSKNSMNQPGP

As to `Oc1cccc(-c2nc(-c3ccccc3)[nH]c2-c2ccncc2)c1`, the inhibition in test [1] is 2.02%; in test [2] it was 6.54%; in [3], 26.7%; in test [4], 9.87%; in [5], 36.6%; in [6], 8.39%. Also, the inhibition in [7] amounted to 31.3%; in [8] it was 7.9%; in test [9], 27%; in test [10] it was 3.52%; in [11] it was 8.47%; in test [12], 11.9%. The inhibition in test [13] came to 44.9%; in [14], 8.48%; in test [15], 43.3%; in [16] it was 3.1%; in [17] it was 4.75%; in test [18], 13.2%. In addition, the inhibition in test [19] is 50.8%; in [20] it was -4.03%.
Turning to `CS(=O)(=O)CCNCc1nc(-c2ccc3ncnc(Nc4ccc(OCc5cccc(C(F)(F)F)c5)cc4)c3c2)cs1`, the inhibition in test [1] is -5.71%; in test [2], 0.56%; in test [3], 1.8%; in [4], 2.03%; in test [5], 2.31%; in test [6] it was 1.36%. Further, the inhibition in test [7] stood at 1.22%; in test [8], 1.8%; in test [9], 1.75%; in [10], 0.33%; in test [11], 1.2%; in test [12] it was 1.32%. For the same molecule, the inhibition in test [13] came out at 0.85%; in test [14], 3.97%; in test [15] it was 6.56%; in test [16] it was 2.68%; in [17], 6.49%; in test [18], 1.49%. Moreover, the inhibition in [19] was 4.56%; in test [20], -5.39%.
Consider `Cc1cc(O)cc(C)c1/C=C/c1cncc(C(=O)N(C)C)c1`, for which the inhibition in test [1] is -3.14%; in test [2] it was 2.42%; in [3], 5.44%; in test [4], 4.36%; in [5], 8.17%; in test [6], 3.42%. Moreover, the inhibition in test [7] turned out to be 7.17%; in test [8], 4.29%; in [9], 8.87%; in [10], 2.58%; in [11] it was 1.49%; in test [12] it was 2.53%. Further, the inhibition in [13] stood at 14.2%; in test [14] it was 6.26%; in test [15], 17.9%; in [16], 1.7%; in test [17], 3.57%; in test [18], 4.85%. In addition, the inhibition was 12% in test [19] and -0.49% in test [20].
Turning to `Cc1ccc2c(-c3ccnc(Nc4ccc5c(c4)OCCO5)n3)c(-c3ccc(C(F)(F)F)cc3)nn2n1`, the inhibition in test [1] came out at 10.7%; in [2], 2.27%; in test [3], 3.32%; in test [4], 2.14%; in test [5], 3.45%; in test [6] it was 0.52%. Besides, the inhibition is 3.13% in test [7]; 1.51% in test [8]; 4.16% in [9]; 0.69% in [10]; -0.15% in [11]; 0.22% in test [12]. The inhibition in test [13] is 4.3%; in [14], 2.59%; in [15] it was 4.52%; in [16], 2.45%; in test [17] it was 1.5%; in test [18], 2.56%. Further, the figures for the inhibition in [19] and in test [20] were 5% and 0.41%, respectively.
With `ON=C1CCc2cc(-c3nc(C4CCNCC4)[nH]c3-c3ccncc3)ccc21`, the inhibition in test [1] was 0%; in test [2], -0.03%; in [3], 0.64%; in [4], 0.53%; in [5], 2.54%; in test [6], 0.36%. Also, the inhibition in test [7] stood at 1.06%; in [8] it was 1.13%; in [9], 2.38%; in test [10], 1.29%; in test [11] it was 1.59%; in test [12], 0.98%. The inhibition was determined as 1.65% in test [13]; 1.37% in [14]; 4.12% in test [15]; 2.45% in test [16]; 4.92% in test [17]; 2.12% in test [18]. Moreover, the inhibition is 6.46% in [19] and -1.8% in test [20].
Regarding `CN(C)CCCn1c(-c2nonc2N)nc2cnccc21`, the inhibition in test [1] was -2.15%; in test [2], 3.28%; in [3] it was 4.1%; in [4], 2.64%; in test [5], 1.22%; in test [6], 1.53%. For the same molecule, the inhibition in test [7] is 3.51%; in test [8], 3.76%; in [9], 2.62%; in test [10], 2.51%; in test [11], 1.3%; in [12], 2.05%. In addition, the inhibition stood at 4.68% in test [13]; 2.69% in test [14]; 4.71% in test [15]; 2.82% in test [16]; 4.63% in [17]; 3.56% in [18]. Moreover, the inhibition is -5.79% in [19] and -7.29% in test [20].
In the case of `Cc1ccc2c(c1)/C(=N/Nc1ccc(S(N)(=O)=O)cc1)C(=O)N2`, the inhibition in test [1] is -8.53%; in [2], 0.74%; in test [3] it was 3.57%; in test [4] it was -0.31%; in [5] it was 5.97%; in [6] it was 0.64%. The inhibition in test [7] is 8.33%; in test [8], 1.64%; in [9], 7.52%; in test [10], 1.43%; in test [11] it was 7.37%; in test [12] it was -0.42%. The inhibition in test [13] is 7.64%; in test [14] it was 0.83%; in [15], 8.09%; in test [16] it was 0.89%; in test [17], 2.77%; in [18], 3.63%. Moreover, the values for the inhibition in test [19] and in test [20] were 12.1% and -1.65%, respectively.

One may read the inhibition as the relative decrease from the control value, in per cent.
